Compounds with a hit are over-represented: about 28% of the library has one in this group of screens.
CYP2C19 inh – inhibitors of human CYP2C19; CYP2C19 Supersomes, luciferin-H EGE luminescence, 30 min; P33261; inhibition, % at 5 µM; actives 21% (n = 96,000);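 active = CYP2C19 inhibition above a set limit at 5 µM in the primary screen, cut at about 50% in these data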;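 also: plate controls were negative control wells for no effect and 2.5 mM tranylcypromine positive control for full effect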
Mac1 fbg inh – CD11b/CD18-fibrinogen binding inhibition. AID 1497. actives 0.54% (n = 93,000). K562 CD11b/CD18 adhesion to fibrinogen, ATPlite luminescence; Mn2+ added to activate the integrin. inhibition, % at 10 µM. P05107+P11215;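 active = primary inhibition of 50% or more at 10 µM, then 40% or more on retest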
Target sequence (P05107 whole entry, looked up, other chains not shown): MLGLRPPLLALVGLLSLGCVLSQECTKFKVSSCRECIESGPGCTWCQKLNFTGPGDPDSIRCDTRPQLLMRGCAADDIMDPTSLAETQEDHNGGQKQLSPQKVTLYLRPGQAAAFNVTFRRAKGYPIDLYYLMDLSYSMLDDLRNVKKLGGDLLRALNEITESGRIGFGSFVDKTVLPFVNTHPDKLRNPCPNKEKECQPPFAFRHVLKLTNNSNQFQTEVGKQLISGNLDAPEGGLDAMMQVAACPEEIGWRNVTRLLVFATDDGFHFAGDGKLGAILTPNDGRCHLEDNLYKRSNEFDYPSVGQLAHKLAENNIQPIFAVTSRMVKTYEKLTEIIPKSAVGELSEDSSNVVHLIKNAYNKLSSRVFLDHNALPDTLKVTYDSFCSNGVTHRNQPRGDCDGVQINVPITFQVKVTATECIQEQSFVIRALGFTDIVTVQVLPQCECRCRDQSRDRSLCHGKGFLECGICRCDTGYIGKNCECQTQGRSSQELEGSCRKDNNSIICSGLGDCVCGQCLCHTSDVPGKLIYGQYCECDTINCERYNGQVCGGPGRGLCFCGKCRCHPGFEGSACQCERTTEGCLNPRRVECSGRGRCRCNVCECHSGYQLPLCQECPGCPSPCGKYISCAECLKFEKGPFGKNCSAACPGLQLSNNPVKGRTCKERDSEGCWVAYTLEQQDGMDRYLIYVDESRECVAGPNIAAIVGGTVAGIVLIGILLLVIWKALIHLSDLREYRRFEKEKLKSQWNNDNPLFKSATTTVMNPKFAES
Mac1 fbg enh – enhancers of human CD11b/CD18 binding to fibrinogen | AID 1499 | activation, % at 10 µM | K562 CD11b/CD18 adhesion to fibrinogen, ATPlite luminescence | actives 0.07% (n = 93,000) | P05107+P11215;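 active = 10 µM primary screen giving 50% or more activity, confirmed by 40% or more on retest at that dose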
CYP2C9 act – increases human cytochrome P450 2C9 activity; actives 1.4% (n = 96,000); AID 1024; recombinant CYP2C9, luciferin-H conversion, luminescence; stronger effect = higher value; factor 1 = untreated enzyme, 0 = blocked; activation factor at 5 µM;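 active = activation factor of 2 or more for CYP2C9 at a 5 µM dose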;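 also: 0 = sulfaphenazole-blocked wells and 1 = vehicle-only wells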
CYP2C9 inh – inhibitors of human CYP2C9 | P11712 | CYP2C9 Supersomes, luciferin-H conversion, luminescence | inhibition, % at 5 µM | actives 20% (n = 96,000) | AID 777;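 active = blocking of liver enzyme CYP2C9 beyond about 50% at 5 µM, limit read from the data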
CYP2C19 activ – activators of human cytochrome P450 2C19 | P33261 | recombinant CYP2C19, luciferin-H EGE luminescence; stronger effect = higher value; 0 = fully inhibited enzyme, 1 = untreated enzyme | activation factor at 5 µM | 96,000 tested, under 10 active;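 active = activation factor of at least 2 at 5 µM in the primary screen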;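 also: 0 = wells with 2.5 mM tranylcypromine and 1 = vehicle-only wells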
* hit, by the source's call; x = not tested or not shown.

SMILES	CYP2C19 inh	Mac1 fbg inh	Mac1 fbg enh	CYP2C9 act	CYP2C9 inh	CYP2C19 activ
Cn1c(=O)c2c(nc(CN3CCN(c4ccccc4)CC3)n2Cc2ccccc2Cl)n(C)c1=O	-1	14	-1	1.1	-13	1
Cc1cccc(-n2ccnc2SCC(=O)N2CCCc3ccccc32)c1C	x	-11	-2	x	x	x
CCOC(=O)c1c(NC(=O)CSc2nnnn2-c2ccccc2)sc2c1CCC(C)C2 (centres undefined)	29	-9	1	0.2	81*	0.7
CC(=O)N1c2ccccc2NC(=O)C1(C)C	1	25	-1	1.1	-7	1
COC(=O)[C@H](Cc1ccccc1)NC(=O)NCc1cccs1	63*	22	-3	0.8	20	0.4
Nc1ncnc2nc(SCc3ccc(Cl)cc3Cl)[nH]c12	67*	3	2	0.4	59*	0.3
Cn1c(C(=O)Nc2ccc3c(c2)OCCO3)cc2sccc21	25	32	-8	1.4	-35	0.7
Cc1ccc(N)c(C(O)(C(F)(F)F)C(F)(F)F)c1	82*	-2	1	0.4	58*	0.2
Cc1ccc(S(=O)(=O)Nc2cc(C(=O)Nc3cc(C)cc(C)c3)ccc2Cl)cc1	57*	42	-2	0.2	80*	0.4
CC(C)c1ccc2c(c1)C(=O)NC(C)(C)C2	19	-15	-6	1.1	-9	0.8
COc1ccc(N/C(=C(/C(Cl)=C(Cl)Cl)[N+](=O)[O-])n2nnc3ccccc32)cc1OC	10	9	0	0.7	26	0.9
Cc1cc(C(=O)Nc2ccc3c(c2)OCO3)cs1	70*	-3	-1	0.5	48	0.3
CC(=O)OCc1c(F)c(F)c(-n2nc(C)cc2C)c(F)c1F	-22	0	-2	1.4	-35	1.2
CCOC(=O)c1c(C)oc2cc(Br)c(OC(=O)N3CCOCC3)cc12	76*	-5	-2	0.5	51*	0.2
COc1ccc(-n2c(SCC(=O)Nc3ccc4c(c3)OCO4)nc3c(c2=O)SCC3)cc1	41	0	-6	0.4	58*	0.6
CN(C)c1ccc(C(=O)C(O)c2ccc(C(C)(C)C)cc2)cc1 (centres undefined)	45	16	-6	0.9	13	0.6
COc1ccc(Cn2nc(C)n(N(C)c3ncc(C(F)(F)F)cc3Cl)c2=O)cc1	53*	27	-2	0.8	16	0.5
COc1ccc(/C=C/C(=O)NNc2c(F)c(F)cc(F)c2F)cc1OC	16	-18	12	0.7	31	0.8
Cc1ccccc1C(=O)Nc1nc(=S)ss1	0	100*	-11	0.2	81*	1
CCN(CC(=O)Nc1ccccc1Br)Cc1nc2ccccc2c(=O)[nH]1	54*	x	x	0.5	50	0.5
O=C(CCCCCN1C(=O)c2ccccc2C1=O)NCc1ccco1	22	-6	-1	0.4	60*	0.8
COc1ccc(OC)c(S(=O)(=O)n2ccnc2C)c1	93*	0	-4	1.5	-50	0.1
Cc1cc(S(=O)(=O)N2CCCC2)ccc1OCC(=O)N1CCOCC1	5	-16	-3	0.5	48	0.9
Cc1cccc(-n2ncc3c(N4CCC(C)CC4)ncnc32)c1	71*	17	2	0	96*	0.3
CC1CCCN(C(=O)C2CCN(CC3CC=CCC3)CC2)C1 (centres undefined)	-1	-15	-1	1.3	-26	1
SMILES	CYP2C19 inh	Mac1 fbg inh	Mac1 fbg enh	CYP2C9 act	CYP2C9 inh	CYP2C19 activ
O=C(Nc1nc(-c2cc3ccccc3oc2=O)cs1)c1ccco1	-10	-6	3	0.9	10	1.1
Cc1onc(-c2c(F)cccc2Cl)c1C(=O)NCCc1ccc(S(N)(=O)=O)cc1	28	10	2	1.1	-7	0.7
c1ccc2c(c1)OCC(CNc1ncnc3sccc13)O2 (centres undefined)	x	100*	-8	x	x	x
O=C1NC2(CCc3ccccc32)C(=O)N1CCOc1ccc(Cl)cc1 (centres undefined)	6	-4	-3	0.2	77*	0.9
CC1CCc2cc(F)ccc2N1C(=O)CCC(=O)O (centres undefined)	-2	-17	-2	1	-3	1
OC(COc1ccc2ccccc2c1)CN1CCN(c2ccc(F)cc2)CC1 (centres undefined)	51*	3	-1	1	-2	0.5
Cc1nc2c(c(=O)n1CCC1=CCCCC1)c1nc3ccccc3nc1n2/N=C/c1ccccc1	9	-6	-7	0.6	35	0.9
CN(C)C(CNC(=O)c1cccc(S(=O)(=O)N2CC3(C)CC2CC(C)(C)C3)c1)c1ccco1 (centres undefined)	75*	-3	-5	0.3	73*	0.3
Cc1ccc(-c2cc(NC(=O)CCl)n(-c3ccccc3)n2)cc1	96*	-10	0	0.3	75*	0
CC(=O)Nc1cccc(NC(=O)CSc2nnnn2Cc2ccccc2)c1	32	0	-3	0.6	42	0.7
Cc1cccc(NC(=O)N2CCC(NC(=O)c3ccccc3C)CC2)c1	-1	-3	-5	1	-5	1
CCC(C)[C@H](N)c1nnc(SCC(=O)c2ccc(Cl)cc2)o1 (some centres undefined)	100*	5	-2	0.3	71*	0
O=C(c1cnn2c(C(F)(F)F)cc(-c3ccco3)nc12)N1CCCCCC1	23	3	-4	0.9	10	0.8
CC1(C)NC(C)(C)C(O)(C(N)=O)C1=O (centres undefined)	-4	x	x	1.2	-22	1
Cc1ccc(C(C(=O)NC2CCCCC2)N(Cc2ccco2)C(=O)C2COc3ccccc3O2)o1 (centres undefined)	5	-1	6	0.6	38	0.9
NC(=O)c1ccsc1NC(=O)CSc1nnc(C2CC2)n1Cc1ccccc1	27	-8	-4	0.7	27	0.7
CCCCCOC(=O)CSc1nnc(-c2ccccc2)c(=O)[nH]1	24	17	0	0.4	60*	0.8
CCOC(=O)Cc1csc(NC(=O)CSc2nnc(-c3ccc(C)cc3)o2)n1	38	4	-2	0.2	84*	0.6
CCOc1ccc(N(CC)S(=O)(=O)c2ccc3c(c2)n(C)c(=O)c(=O)n3C)cc1	-3	-11	0	0.6	44	1
O=C(NC1CCCCC1)C(c1ccc(O)cc1)N(CC1CCCO1)C(=O)C1COc2ccccc2O1 (centres undefined)	70*	-12	1	0.3	69*	0.3
O=C(NCc1ccccc1Cl)c1cnc2n(c1=O)CCS2	64*	-4	-2	1	4	0.4
CCOC(=O)c1c(C)[nH]c(C(=O)C(C)OC(=O)c2cccc(OCc3c(C)noc3C)c2)c1C (centres undefined)	79*	x	x	0.1	90*	0.2
O=Nc1c(O)n(Cc2ccc(Cl)c(Cl)c2)c2ccccc12	51*	x	x	0.4	62*	0.5
Cc1ccc2occ(CN3CCN(c4ccccc4)CC3)c(=O)c2c1	82*	-1	10	0.8	21	0.2
